We go through eleven compounds from PubChem BioAssay (NCATS).

Assay [1] has as its target Rap guanine nucleotide exchange factor 3 (Homo sapiens) (UniProt O95398). The assay is described as follows: Confirmatory qHTS for antagonist of cAMP-regulated guanine nucleotide exchange factor 3 (EPAC1) (AID 1645880). Further: nearly all actives have a fitted effect of over 55% in size. Further: potency means the concentration at half of the fitted maximal effect.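 On activity, negative = inhibition: plate controls were DMSO only for no effect and full effect of the ATA control for full effect.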 Conditions: EPAC1 Rap1B-BODIPY-GDP exchange, fluorescence; activity, negative = inhibition: at 115 µM (top of the series). An outline of the steps: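 Nucleotide exchange uses 100 nM EPAC1, 250 nM RAP1B-BODIPY-GDP and 50 uM GDP, with compounds in a concentration-titration series. After 5 min at room temperature, fluorescence (480 nm ex/540 nm em) is read every 5 min for 30 min. Data are normalized to control ATA and DMSO.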
(In general: In qHTS, concentration-response curves come from the screen itself.)

Assay [2] has the same target. In words: Confirmatory qHTS for agonist of cAMP-regulated guanine nucleotide exchange factor 3 (EPAC1) (AID 1645881). Further: nearly all actives have a fitted effect of over 75% in size. Further: potency means the concentration at half of the fitted maximal effect.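 On activation: EPAC1 catalysed release of BODIPY-GDP from Rap1B seen as fluorescence loss; 100% = effect of cAMP agonist control.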
The target of assay [3] is Rap guanine nucleotide exchange factor 4 (Homo sapiens) (UniProt Q8WZA2). In words: Confirmatory qHTS for agonist of cAMP-regulated guanine nucleotide exchange factor 4 (EPAC2) (AID 1645884).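 Further: nucleotide exchange releases bodipy-GDP from Rap1 and this lowers its fluorescence; nearly all actives have a fitted effect of over 65% in size.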 Further: potency means the concentration at half of the fitted maximal effect.
For assay [4] the target is unchanged. The assay is described as follows: Confirmatory qHTS for antagonist of cAMP-regulated guanine nucleotide exchange factor 4 (EPAC2) (AID 1645885). Further: nearly all actives have a fitted effect of over 25% in size. Further: potency means the concentration at half of the fitted maximal effect.
Assay [5] concerns the target Rap guanine nucleotide exchange factor 3 (Homo sapiens) (UniProt O95398). In words: Counterscreen qHTS for antagonist of cAMP-regulated guanine nucleotide exchange factor 3 (EPAC1) (AID 1645888).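 Further: fluorescence loss as bound BODIPY-GDP is released from Rap1B; % of control where 0% means no effect.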 An outline of the steps:
(§1)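 Rap1B–BODIPY-GDP (250 nM) with 50 uM GDP; compounds pin-transferred to 9.74 nM–152 uM final (activator) or from 7.32 nM upwards (inhibitor). Fluorescence Ex/Em 480/540 nm read at 5 and 30 min, then after adding cAMP or buffer, at room temperature.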
In general terms: A counterscreen serves to expose hits that act by an unwanted route or on another target.

For assay [6] the target is unchanged. In words: Counterscreen qHTS for agonist of cAMP-regulated guanine nucleotide exchange factor 3 (EPAC1) (AID 1645889). Further: nearly all actives have a fitted effect of over 40% in size. Further: potency means the concentration at half of the fitted maximal effect. On activation: % of control where 0% means no effect. The procedure, abridged:
as §1

Assay [7] is described as follows: AP1 Signaling Pathway (AID 357; active means well fitted curve in either direction with a large enough effect, not every such curve was filed as active;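 further: ME-180 reporter cells stimulated with EGF at its EC50 level; on the % scale 0 is the no-effect control and ±100 the full control effect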). Conditions: ME-180 (cervical carcinoma) AP-1-bla reporter, EGF-induced, beta-lactamase ratio, 5 h; at 7.69 µM (top of the series) unless noted. The procedure, abridged: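 A ratiometric CCF4 readout (405 nm excitation; 460 and 530 nm emission) quantified AP-1-driven beta-lactamase in ME-180 cells after 5 h with compound and EC50 EGF; AC50 values were derived for activators and inhibitors.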

Assay [8] concerns the target Cytochrome P450 1A2 (Homo sapiens) (UniProt P05177). The assay is described as follows: p450-cyp1a2 (AID 410; calls by dose curve; further: potency means the concentration at half of the fitted maximal effect). An outline of the steps: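 Luminescent readout of luciferin formed from Luciferin-ME by human CYP1A2; data normalized against complete inhibition by 57 uM furafylline. Enzyme 20nM, substrate 100uM at Km, 100mM KPO4 buffer, 60 min reaction at room temperature.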

The nature of assay [9]: NFAT Signaling Pathway (AID 444; active means well fitted curve in either direction with a large enough effect, not every such curve was filed as active;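 further: carbachol stimulus at about its EC50 of 1 µM final; on the % scale 0 is the no-effect control and ±100 the full control effect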). The settings on record: Jurkat NFAT-bla M1, carbachol, beta-lactamase ratio, 5 h; at 7.69 µM (top of the series) unless noted. An outline of the steps:
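Jurkat cells with NFAT-driven β-lactamase reporter and co-expressed M1 receptor, stimulated with carbachol (final 1 uM, ~EC50), compound titration, 5 h at 37 °C. CCF4 loaded 1 h at RT; 460/530 nm ratio gave %activity and AC50.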

Assay [10] in a line: Stat Signaling Pathway (AID 446; active means well fitted curve in either direction with a large enough effect, not every such curve was filed as active;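 further: ME-180 cervical cancer cells given 40 pM IL-6 alongside compound; SIE-controlled beta-lactamase reporter measured as 460/530 nm FRET emission ratio; on the % scale 0 is the no-effect control and ±100 the full control effect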). The procedure, abridged:
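ME-180 cells carrying a SIE-driven beta-lactamase reporter are stimulated with 40 pM IL-6 for 5 h at 37C in the presence of compound. The 460/530 nm FRET substrate ratio is read after 2.5 h at RT. Data are normalised to 300 pM IL-6 and to 125 nM JAK inhibitor controls.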

Assay [11] concerns the target Glucocorticoid receptor (Homo sapiens) (UniProt P04150). In words: GR-GFP Redistribution (AID 450;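 active means compounds whose dose series gives a full or clear partial fitted curve of increased nuclear translocation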; further: potency means the concentration at half of the fitted maximal effect). The settings on record: U2OS GR-GFP nuclear translocation, laser cytometry, 2 h.
For assay [12] the target is unchanged. In words: GR-EFC Redistribution (AID 451; calls by dose curve; further: potency means the concentration at half of the fitted maximal effect). The settings on record: CHO-K1 GR-EFC translocation, beta-gal luminescence, 2 h. The procedure, abridged:
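CHO-K1 cells expressing nuclear EA and GR-ED fragments of b-gal; compounds titrated up to 46 uM final, 2 h at 37 C. GR nuclear translocation read as complemented b-gal luminescence after 1 h RT detection.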

Assay [13] addresses Mitogen-activated protein kinase 10 (Mus musculus) (UniProt Q61831). The assay is described as follows: JNK3 AlphaScreen Assay (AID 530; active means well fitted curve in either direction with a large enough effect, not every such curve was filed as active;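 further: kinase came from lysate of stimulated human HepG2 cells; signal reports phosphorylation of biotinylated GST-cJun 1-79 at Ser73 with 10 µM ATP; on the % scale 0 is the no-effect control and ±100 the full control effect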). An outline of the steps: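 Pre-activated (IL-1β/TNFα) JNK3 in HepG2 lysates phosphorylates biotin-GST-cJun(1-79), 10 uM ATP; anti-phospho-cJun(Ser73) AlphaScreen read at room temperature, pH 7.6 Tris buffer. Compounds pre-incubated 15 min as titrations.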
For orientation: Alpha assays give light when donor and acceptor beads are brought close together.

The target of assay [14] is 3',5'-cyclic-AMP phosphodiesterase 4B (Homo sapiens) (UniProt Q07343). The assay is described as follows: qHTS Assay for Inhibitors of PDE-IV (AID 607; active means well fitted activation curve with a large enough effect in the main read-out, with a control signal flat, not every such curve was filed as active; further: % of control where 0% means no effect). The procedure, abridged:
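HEK293 ACTOne cells with CNG channel (1000/well), endogenous PDE4; membrane potential dye, compounds up to 22.9 uM final. Fluorescence Ex 535/Em 590; RO 20-1724 (100 uM final) as reference.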

The target of assay [15] is Cytochrome P450 2C9 (Homo sapiens) (UniProt P11712). In words: qHTS Assay for Inhibitors and Substrates of Cytochrome P450 2C9 (AID 883). Further: potency means the concentration at half of the fitted maximal effect; nearly all actives have a fitted effect of over 60% in size. The procedure, abridged: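 10nM CYP2C9 + 100uM Luciferin-H (=KM), 25mM KPO4; cpd 10 min 37C; NADPH regen, 60 min 37C; stop/detect with P450 Glo-Buffer 20 min; luminescence. Norm. to 57uM sulphaphenazole as full inhibition.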
The target in assay [16] is Cytochrome P450 3A4 (Homo sapiens) (UniProt P08684). In words: qHTS Assay for Activators of Cytochrome P450 3A4 (AID 885). Further: nearly all actives have a fitted effect of over 65% in size. The procedure, abridged: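 Human CYP3A4 (20 nM) with Luciferin-PPXE at 25 uM (its KM) in 200 mM KPO4; 10 min compound preincubation, then NADPH regeneration and 60 min reaction at RT. Luciferin read by luminescence; normalized to 57 uM ketoconazole full inhibition.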

Assay [17] deals with Cytochrome P450 2C19 (Homo sapiens) (UniProt P33261). The assay is described as follows: qHTS Assay for Inhibitors and Substrates of Cytochrome P450 2C19 (AID 899). Further: potency means the concentration at half of the fitted maximal effect; nearly all actives have a fitted effect of over 60% in size. An outline of the steps: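 Luminescent read-out of luciferin formed from Luciferin-H EGE (10uM, equal to KM). Enzyme 5nM in 50mM KPO4; compound added, 10 min at 37C, then NADPH regenerating system for 60 min at 37C. Full inhibition defined by 57uM ketoconazole.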

The target of assay [18] is Catechol O-methyltransferase (Homo sapiens) (UniProt P21964). In words: Confirmatory Screen for Target Class Profiling of Small Molecule Inhibitors of Methyltransferases (AID 1745852; calls by dose curve; further: potency means the concentration at half of the fitted maximal effect). Conditions: MTase-Glo luminescence, SAH detection, recombinant enzyme; measured here: COMT max response; stronger effect = lower value.
The target in assay [19] is Guanidinoacetate N-methyltransferase (Homo sapiens) (UniProt Q14353). Described as above. Conditions: activity change, negative = inhibition: at 57.3 µM (top of the series) unless noted.
In assay [20] the target is Nicotinamide N-methyltransferase (Homo sapiens) (UniProt P40261). The description is as above. The settings on record: MTase-Glo luminescence, SAH detection, recombinant enzyme; measured here: NNMT max response; stronger effect = lower value.
The target in assay [21] is Phenylethanolamine N-methyltransferase (Homo sapiens) (UniProt P11086). The assay is described as above. The settings on record: MTase-Glo luminescence, SAH detection, recombinant enzyme; measured here: PNMT max response; stronger effect = lower value.

Results filed as inconclusive are left out. Active and inactive are the calls of the source. Unless noted, the call rests on the fitted dose curve; in most records, active means well fitted curve in the direction sought with a large enough effect; inconclusive means small, poorly fitted or top-dose-only effect, or another doubt; inactive means no such curve, though single readings can be large; an effect the other way counts as inactive or inconclusive.

Sequence of Rap guanine nucleotide exchange factor 3 (Homo sapiens) (O95398 whole entry, looked up): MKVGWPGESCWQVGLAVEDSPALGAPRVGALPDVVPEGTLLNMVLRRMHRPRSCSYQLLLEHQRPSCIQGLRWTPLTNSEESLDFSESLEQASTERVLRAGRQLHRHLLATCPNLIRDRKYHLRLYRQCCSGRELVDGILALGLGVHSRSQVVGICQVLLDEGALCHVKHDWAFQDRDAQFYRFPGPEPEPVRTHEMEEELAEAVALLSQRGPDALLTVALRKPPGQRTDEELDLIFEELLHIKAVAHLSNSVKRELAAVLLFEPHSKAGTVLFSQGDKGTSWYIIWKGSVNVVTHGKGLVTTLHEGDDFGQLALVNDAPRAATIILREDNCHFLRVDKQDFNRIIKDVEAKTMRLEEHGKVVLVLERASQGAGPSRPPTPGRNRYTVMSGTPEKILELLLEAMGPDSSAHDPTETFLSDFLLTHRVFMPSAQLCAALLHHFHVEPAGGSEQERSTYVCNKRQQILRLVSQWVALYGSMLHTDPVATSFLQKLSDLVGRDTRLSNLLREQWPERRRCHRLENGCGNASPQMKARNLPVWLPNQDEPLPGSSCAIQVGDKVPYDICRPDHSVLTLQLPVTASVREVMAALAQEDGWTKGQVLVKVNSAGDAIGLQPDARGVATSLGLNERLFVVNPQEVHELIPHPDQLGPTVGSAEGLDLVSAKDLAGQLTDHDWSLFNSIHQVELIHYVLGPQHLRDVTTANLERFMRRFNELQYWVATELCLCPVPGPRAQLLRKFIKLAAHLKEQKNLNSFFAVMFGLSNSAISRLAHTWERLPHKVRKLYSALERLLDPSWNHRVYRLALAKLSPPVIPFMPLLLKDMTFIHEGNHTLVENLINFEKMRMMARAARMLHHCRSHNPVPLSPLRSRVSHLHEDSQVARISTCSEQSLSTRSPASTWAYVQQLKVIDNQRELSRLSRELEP
Sequence of Rap guanine nucleotide exchange factor 4 (Homo sapiens) (Q8WZA2 whole entry, looked up): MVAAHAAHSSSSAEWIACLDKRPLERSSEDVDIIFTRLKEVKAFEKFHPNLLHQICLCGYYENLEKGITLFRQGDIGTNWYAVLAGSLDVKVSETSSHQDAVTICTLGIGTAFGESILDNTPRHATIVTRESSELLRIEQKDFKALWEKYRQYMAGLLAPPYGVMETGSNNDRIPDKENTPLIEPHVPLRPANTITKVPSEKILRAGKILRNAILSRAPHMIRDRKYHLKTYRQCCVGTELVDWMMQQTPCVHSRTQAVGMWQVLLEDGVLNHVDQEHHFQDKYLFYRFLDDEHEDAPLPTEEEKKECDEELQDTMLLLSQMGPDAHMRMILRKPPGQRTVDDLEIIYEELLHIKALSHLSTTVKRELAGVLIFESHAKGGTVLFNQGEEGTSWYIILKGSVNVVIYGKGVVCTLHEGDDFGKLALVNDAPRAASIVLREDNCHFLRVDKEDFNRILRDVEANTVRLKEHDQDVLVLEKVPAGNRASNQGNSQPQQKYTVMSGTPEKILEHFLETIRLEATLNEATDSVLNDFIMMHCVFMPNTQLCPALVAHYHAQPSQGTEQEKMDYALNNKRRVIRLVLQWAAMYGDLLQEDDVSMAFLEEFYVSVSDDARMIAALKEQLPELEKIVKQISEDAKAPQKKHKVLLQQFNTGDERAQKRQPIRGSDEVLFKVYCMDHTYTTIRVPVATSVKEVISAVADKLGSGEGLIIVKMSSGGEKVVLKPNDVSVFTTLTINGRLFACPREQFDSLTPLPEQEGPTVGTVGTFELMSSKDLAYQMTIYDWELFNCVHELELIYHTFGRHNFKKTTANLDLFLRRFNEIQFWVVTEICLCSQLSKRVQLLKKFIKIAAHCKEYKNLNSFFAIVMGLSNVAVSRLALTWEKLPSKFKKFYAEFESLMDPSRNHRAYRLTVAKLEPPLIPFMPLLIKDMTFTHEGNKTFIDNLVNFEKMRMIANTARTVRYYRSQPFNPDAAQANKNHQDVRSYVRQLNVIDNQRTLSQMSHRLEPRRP
Sequence of Glucocorticoid receptor (Homo sapiens) (P04150 whole entry, looked up): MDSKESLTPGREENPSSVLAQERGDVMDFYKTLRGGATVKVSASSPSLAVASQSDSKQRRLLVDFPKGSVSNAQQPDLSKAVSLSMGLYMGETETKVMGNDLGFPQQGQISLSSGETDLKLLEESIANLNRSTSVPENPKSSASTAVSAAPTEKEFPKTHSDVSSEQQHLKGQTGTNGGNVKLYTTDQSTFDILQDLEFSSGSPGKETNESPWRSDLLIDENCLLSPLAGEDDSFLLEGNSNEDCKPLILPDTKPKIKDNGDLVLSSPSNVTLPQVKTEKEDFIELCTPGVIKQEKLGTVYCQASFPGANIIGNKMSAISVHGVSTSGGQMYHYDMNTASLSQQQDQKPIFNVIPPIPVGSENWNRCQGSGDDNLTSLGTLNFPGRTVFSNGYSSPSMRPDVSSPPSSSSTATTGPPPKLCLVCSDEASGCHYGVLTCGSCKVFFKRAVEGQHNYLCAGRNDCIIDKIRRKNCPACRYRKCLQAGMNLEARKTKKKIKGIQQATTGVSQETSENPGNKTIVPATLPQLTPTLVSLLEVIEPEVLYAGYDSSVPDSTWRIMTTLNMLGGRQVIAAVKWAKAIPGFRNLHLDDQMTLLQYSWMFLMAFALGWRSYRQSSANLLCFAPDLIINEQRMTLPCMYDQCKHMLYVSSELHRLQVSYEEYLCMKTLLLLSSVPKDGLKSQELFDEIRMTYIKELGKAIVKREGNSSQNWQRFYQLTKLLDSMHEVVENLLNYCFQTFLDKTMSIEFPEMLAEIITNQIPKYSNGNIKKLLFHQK
Sequence of Cytochrome P450 1A2 (Homo sapiens) (P05177 whole entry, looked up): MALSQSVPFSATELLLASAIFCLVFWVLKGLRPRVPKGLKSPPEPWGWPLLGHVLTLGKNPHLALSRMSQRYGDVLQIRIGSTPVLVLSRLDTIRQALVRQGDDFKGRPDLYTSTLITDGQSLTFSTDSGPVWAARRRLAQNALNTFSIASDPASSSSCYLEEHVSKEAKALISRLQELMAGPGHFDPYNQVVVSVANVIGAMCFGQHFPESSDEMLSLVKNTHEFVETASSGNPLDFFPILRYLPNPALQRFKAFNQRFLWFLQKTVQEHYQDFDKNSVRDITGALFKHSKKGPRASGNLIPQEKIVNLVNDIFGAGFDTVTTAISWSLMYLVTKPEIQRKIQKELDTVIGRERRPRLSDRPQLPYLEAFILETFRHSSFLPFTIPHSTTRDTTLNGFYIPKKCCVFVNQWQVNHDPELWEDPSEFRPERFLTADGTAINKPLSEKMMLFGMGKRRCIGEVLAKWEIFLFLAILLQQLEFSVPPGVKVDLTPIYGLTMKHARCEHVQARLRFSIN
Sequence of Phenylethanolamine N-methyltransferase (Homo sapiens) (P11086 whole entry, looked up): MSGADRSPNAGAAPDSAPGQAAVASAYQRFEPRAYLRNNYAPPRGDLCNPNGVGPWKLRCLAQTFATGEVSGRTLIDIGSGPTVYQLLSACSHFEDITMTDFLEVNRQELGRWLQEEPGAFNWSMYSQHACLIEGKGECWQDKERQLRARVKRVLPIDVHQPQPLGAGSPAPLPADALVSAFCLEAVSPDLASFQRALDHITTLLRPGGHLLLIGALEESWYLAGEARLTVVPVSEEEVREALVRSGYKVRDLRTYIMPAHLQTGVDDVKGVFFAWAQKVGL
Sequence of Catechol O-methyltransferase (Homo sapiens) (P21964 whole entry, looked up): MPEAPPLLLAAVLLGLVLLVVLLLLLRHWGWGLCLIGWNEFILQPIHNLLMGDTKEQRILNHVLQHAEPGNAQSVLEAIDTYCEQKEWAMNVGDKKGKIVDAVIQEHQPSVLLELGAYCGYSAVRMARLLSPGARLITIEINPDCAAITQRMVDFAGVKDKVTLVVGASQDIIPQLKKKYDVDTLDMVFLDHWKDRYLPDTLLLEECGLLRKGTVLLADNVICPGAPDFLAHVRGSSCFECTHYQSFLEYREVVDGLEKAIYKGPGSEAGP
Sequence of Cytochrome P450 3A4 (Homo sapiens) (P08684 whole entry, looked up): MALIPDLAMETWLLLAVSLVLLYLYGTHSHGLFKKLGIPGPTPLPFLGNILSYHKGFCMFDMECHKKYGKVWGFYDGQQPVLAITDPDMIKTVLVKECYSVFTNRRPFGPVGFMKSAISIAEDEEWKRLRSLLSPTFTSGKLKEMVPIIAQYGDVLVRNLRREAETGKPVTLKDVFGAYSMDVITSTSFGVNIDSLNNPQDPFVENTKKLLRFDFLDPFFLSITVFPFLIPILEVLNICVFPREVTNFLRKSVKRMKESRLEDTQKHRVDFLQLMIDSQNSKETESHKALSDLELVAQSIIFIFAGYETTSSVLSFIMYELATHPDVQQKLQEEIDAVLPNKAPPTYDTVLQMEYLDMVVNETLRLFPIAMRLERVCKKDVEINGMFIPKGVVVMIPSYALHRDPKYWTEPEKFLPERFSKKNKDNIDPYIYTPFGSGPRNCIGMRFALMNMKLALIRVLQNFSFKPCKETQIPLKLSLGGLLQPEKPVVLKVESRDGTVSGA
Sequence of Cytochrome P450 2C9 (Homo sapiens) (P11712 whole entry, looked up): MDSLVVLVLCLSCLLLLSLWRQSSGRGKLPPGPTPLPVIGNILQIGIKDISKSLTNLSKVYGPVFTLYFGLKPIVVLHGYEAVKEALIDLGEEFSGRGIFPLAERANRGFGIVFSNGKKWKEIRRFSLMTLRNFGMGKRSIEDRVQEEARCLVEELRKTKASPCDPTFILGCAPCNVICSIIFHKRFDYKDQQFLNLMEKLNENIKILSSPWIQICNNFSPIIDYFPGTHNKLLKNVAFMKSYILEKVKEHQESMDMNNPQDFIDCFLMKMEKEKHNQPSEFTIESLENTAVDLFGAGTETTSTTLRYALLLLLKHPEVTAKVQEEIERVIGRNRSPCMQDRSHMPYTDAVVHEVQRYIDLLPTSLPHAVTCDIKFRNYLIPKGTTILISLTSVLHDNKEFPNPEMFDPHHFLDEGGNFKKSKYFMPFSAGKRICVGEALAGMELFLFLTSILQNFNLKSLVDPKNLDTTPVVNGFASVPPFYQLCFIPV

With `CCOC(=O)c1sc2nc(NC(=O)COc3ccccc3)sc2c1C`, the Potency result in [1], in [2] and in [4] was “inactive” each time. Besides, the activation in [3] is 1.9% [at 17.1 µM, percent relative to cAMP agonist control] (inactive); in [6], 25% [at 30.8 µM] (inactive). In addition, the activity change, negative = inhibition in assay [5] was -6.87% [at 30.8 µM] (inactive).
On to `CN1/C(=C\C=C2/SC(=S)N(CC(=O)O)C2=O)C(C)(C)c2ccccc21`, for which the Potency result in assay [1] and in assay [4] was “inactive” in each case. In addition, the figures for the Potency in assay [2], in [3] and in assay [6] were 44.7 µM (active), 7.94 µM (active) and 10 µM (active), respectively. The activity change, negative = inhibition in assay [5] is 286% [at 30.8 µM] (inactive).
As to `Cc1nc2c(C(=O)NCCc3ccc(Cl)cc3)c[nH]n2c(=O)c1Cc1ccccc1F`, the Potency in assay [1] was 84.9 µM (active). Besides, the Potency result in [2], in assay [3], in [4], in [5] and in [6] was “inactive” throughout.
As for `c1ccc(NN(Cc2cnccn2)c2ccccc2)cc1`, the activity change, negative = inhibition in assay [7] was -14% (inactive); in assay [9], -17.6% (inactive); in assay [13] it was 3.55% [at 11.4 µM] (inactive). Moreover, the Potency is 2 µM (active) in [8]; > 46 µM (inactive) in [11]; > 9.22 µM (inactive) in [12]; 3.16 µM (active) in assay [15]; 2 µM (active) in assay [17]. In addition, in assay [10], the outcome was “inactive”. Also, the Potency entry in assay [14], in assay [1], in assay [2], in [3], in assay [4] and in assay [5] was “inactive” each time. Moreover, in [6], the Potency entry was “inactive”. Also, the activity change, positive = activation in assay [16] was -52.2% [at 11.4 µM] (inactive).
Consider `CSc1ccccc1C(=O)Nc1ccc(C)cc1C`, for which the Potency entry in assay [1], in assay [2] and in [4] was “inactive” in each case. Further, the activation in [3] was -2.17% [at 17.1 µM, percent relative to cAMP agonist control] (inactive); in assay [6] it was -3.4% [at 30.8 µM] (inactive). For the same compound, the activity change, negative = inhibition in [5] was -16.8% [at 30.8 µM] (inactive).
As for `COc1ccccc1NC(=O)CSc1nc2sc(C)c(C)c2c(=O)n1C`, the Potency entry in assay [1], in [2] and in [4] was “inactive” throughout. The activation was 1.44% [at 17.1 µM, percent relative to cAMP agonist control] (inactive) in assay [3] and 15.6% [at 30.8 µM] (inactive) in [6]. For the same compound, the activity change, negative = inhibition in assay [5] is -1.48% [at 30.8 µM] (inactive).
For the compound `COC(=O)c1cc2ccsc2n1Cc1cccc(F)c1`, the Potency entry in [1], in assay [2], in assay [3], in assay [4], in [5] and in assay [6] was “inactive” each time.
As for `CCc1nnc(NS(=O)(=O)c2ccc(NC(=S)NC(=O)c3ccc(Br)cc3)cc2)s1`, the Potency in assay [1] is 60.1 µM (active); in assay [4], 75.7 µM (active). In addition, the Potency entry in assay [2], in assay [3], in assay [5] and in [6] was “inactive” each time.
With `O=C(c1ccco1)N(Cc1cccs1)c1ccc(F)cc1`, the Potency entry in [1], in [2], in assay [3], in assay [4], in [5] and in [6] was “inactive” each time.
For the compound `COC(=O)/C(N=Nc1cccc(C(F)(F)F)c1)=C(\C)O`, the Potency entry in assay [1], in assay [2] and in assay [4] was “inactive” in each case. Moreover, the activation was 10.2% [at 17.1 µM, percent relative to cAMP agonist control] (inactive) in assay [3] and 22.5% [at 30.8 µM] (inactive) in [6]. In addition, the activity change, negative = inhibition in assay [5] was -9.14% [at 30.8 µM] (inactive).
For `O=C(NCCc1ccccc1)c1ccc2c(=O)[nH]c3c(C(=O)NCC4CCCO4)sc(=S)n3c2c1` (stereo unspecified), the results for the Potency in assay [1], in assay [4] and in [19] were 75.7 µM (active), 30.1 µM (active) and 24.1 µM (active), respectively. For the same compound, the Potency entry in assay [2], in [3], in assay [5] and in assay [6] was “inactive” throughout. In addition, the activity in assay [18] was -68.6%; in assay [20] it was -55.9%; in assay [21], -66.7%.
